SMILES strings stand for the structures. Calls of active or inactive are those of the source.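 The calls were made as follows: active = activity change under -35% in any replicate well, with more than 20 beads read in that well; inactive = the rest.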

This note sets out measurements from PubChem BioAssay AID1259341 (Broad Institute, 2017).

The assay deals with Caspase recruitment domain-containing protein 9 (Homo sapiens) + E3 ubiquitin-protein ligase TRIM62 (Homo sapiens) (UniProt Q9H257+Q9BVG3). The assay is described as follows: CARD9/TRIM62 protein interaction inhibitors – cell lysate, HEK293FT lysates, Luminex bead ELISA, primary screen (AID 1259341).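 Also: PE anti-Flag signal of Flag-CARD9 captured by myc-TRIM62 beads.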 As to conditions: PE fluorescence, stronger effect = lower value, concentration not given here. (In general: ELISA stands for enzyme-linked immunosorbent assay.)
Chain of Caspase recruitment domain-containing protein 9 (Homo sapiens) + E3 ubiquitin-protein ligase TRIM62 (Homo sapiens) (Q9BVG3 whole entry, looked up, the tested form may be a part): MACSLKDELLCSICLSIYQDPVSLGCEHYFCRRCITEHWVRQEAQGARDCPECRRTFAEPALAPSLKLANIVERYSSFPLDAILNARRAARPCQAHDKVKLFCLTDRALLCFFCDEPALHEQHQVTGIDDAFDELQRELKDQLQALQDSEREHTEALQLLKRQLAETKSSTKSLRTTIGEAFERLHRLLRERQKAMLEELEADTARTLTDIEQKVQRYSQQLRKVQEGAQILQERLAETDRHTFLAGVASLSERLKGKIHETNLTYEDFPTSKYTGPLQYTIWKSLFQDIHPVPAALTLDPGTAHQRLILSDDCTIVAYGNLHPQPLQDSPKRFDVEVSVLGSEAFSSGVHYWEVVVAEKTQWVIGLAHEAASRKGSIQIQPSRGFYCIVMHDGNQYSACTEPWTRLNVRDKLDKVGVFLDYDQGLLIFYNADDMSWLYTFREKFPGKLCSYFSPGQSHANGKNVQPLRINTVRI
Chain of Caspase recruitment domain-containing protein 9 (Homo sapiens) + E3 ubiquitin-protein ligase TRIM62 (Homo sapiens) (Q9H257 whole entry, looked up, the tested form may be a part): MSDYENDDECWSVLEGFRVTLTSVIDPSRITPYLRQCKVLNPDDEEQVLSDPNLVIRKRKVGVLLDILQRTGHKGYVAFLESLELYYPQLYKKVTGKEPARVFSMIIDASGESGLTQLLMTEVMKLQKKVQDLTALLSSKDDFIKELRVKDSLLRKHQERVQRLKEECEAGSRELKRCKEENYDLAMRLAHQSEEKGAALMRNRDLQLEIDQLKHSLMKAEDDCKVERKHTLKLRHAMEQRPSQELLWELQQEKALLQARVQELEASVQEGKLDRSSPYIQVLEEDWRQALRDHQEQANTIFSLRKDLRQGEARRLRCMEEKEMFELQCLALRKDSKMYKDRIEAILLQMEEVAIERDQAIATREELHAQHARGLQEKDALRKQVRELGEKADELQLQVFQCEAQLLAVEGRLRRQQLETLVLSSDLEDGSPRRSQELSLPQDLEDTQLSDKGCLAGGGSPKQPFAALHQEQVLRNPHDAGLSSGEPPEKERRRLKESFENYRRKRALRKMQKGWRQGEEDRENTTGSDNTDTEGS
Take `COCCCNC(=O)C1CCN(c2ccc(N3CCOCC3)nn2)CC1`: the activity change, negative = inhibition is 28.3% (inactive).
For the molecule `CCCC(=O)NCc1ccc2c(c1)cc(C)n2C`, the activity change, negative = inhibition was 7.86% (inactive).
The same measure for `COc1ccc(-c2ccc(CCC(=O)O)o2)cc1`: -0.268% (inactive); for `NC(=O)C1(N2CCCCC2)CCN(c2ncc(NC(=O)c3ccccc3)cc2C(=O)O)CC1`: -57.3% (active).
`O=[N+]([O-])c1cccc(-c2nnc3ccc4ccccc4n23)c1`: the activity change, negative = inhibition was -7.69% (inactive).
Consider `Nc1cc2c(cc1O)CCCC2`, for which the activity change, negative = inhibition was -4.6% (inactive).
Regarding `CCOc1ccccc1NC(=O)N1CCCC(c2nccn2CCOC)C1` (stereo unspecified), the activity change, negative = inhibition is -5.04% (inactive).
As to `O=C(Nc1nccs1)c1cc(-c2ccccn2)nc2c(Cl)cccc12`, the activity change, negative = inhibition is -0.831% (inactive).
The same measure for `O=C(NCc1ccco1)c1c2c(nc3ccccc13)CCC2`: -3.42% (inactive); for `C[C@H](CO)N1C[C@H](C)[C@@H](CN(C)CC2CCCCC2)OCCCC[C@H](C)Oc2ccc(NS(=O)(=O)c3ccccc3)cc2C1=O`: 7.12% (inactive); for `C[C@H](CO)N1C[C@H](C)[C@@H](CN(C)CC2CCCCC2)OCCCC[C@H](C)Oc2ccc(NS(=O)(=O)c3cn(C)cn3)cc2C1=O`: 9.05% (inactive).
As for `COc1ccc(-c2nc(SCC(=O)N3CCN(c4ccccc4OC)CC3)n[nH]2)cc1`, the activity change, negative = inhibition was 23.5% (inactive).
On to `O=C(O)CCc1ccc(-c2cccs2)n1NC(=O)c1ccco1`, for which the activity change, negative = inhibition was 1.63% (inactive).
With `O=C(O)COc1ccc(-n2cccc2)cc1`, the activity change, negative = inhibition was -1.45% (inactive).
In the case of `O=C(Cc1cccs1)Nc1nnc(Cc2ccccc2)s1`, the activity change, negative = inhibition was 10.6% (inactive).
`Cc1c(C(=O)OCC2CCCO2)[nH]c2c1C(=O)CC(c1ccco1)C2` (stereo unspecified): the activity change, negative = inhibition is -1.75% (inactive).
Take `O=C1CC2(CCN(C(=O)Nc3ccccc3)CC2)CN1Cc1ccc(Cl)cc1`: the activity change, negative = inhibition was -3.18% (inactive).
Consider `C[C@H](CO)N1C[C@H](C)[C@@H](CN(C)CC2CCCCC2)OCCCC[C@H](C)Oc2ccc(NS(=O)(=O)c3ccc(F)cc3)cc2C1=O`, for which the activity change, negative = inhibition is -12.1% (inactive).
For the molecule `Cc1ccc(-c2nnc(-c3nc(Nc4nc5ccccc5s4)c4ccccc4n3)o2)cc1`, the activity change, negative = inhibition was -10.3% (inactive).
The same measure for `CCSCCNC(=O)c1cncc(Br)c1`: 0.232% (inactive).
In the case of `Cc1ccccc1C(=O)Nc1cnc(N2CCC(C(N)=O)(N3CCCCC3)CC2)c(C(=O)O)c1`, the activity change, negative = inhibition is -48.4% (active).
The same measure for `Cn1ncc2c(NNC(=O)c3cc(O)cc(O)c3)ncnc21`: 1.25% (inactive).
Take `C[n+]1cccc2cccc(O)c21`: the activity change, negative = inhibition was -2.89% (inactive).
On to `COC[C@]1(O)CCN(C(=O)CCN(C)S(C)(=O)=O)CC1(C)C`, for which the activity change, negative = inhibition was -0.387% (inactive).
The same measure for `O=C(O)c1cc(-c2ccco2)nc2ccccc12`: 15.8% (inactive); for `C(=C\c1ccco1)/c1nc2ccccc2[nH]1`: -9.75% (inactive).
In the case of `Cn1cccc1CNCCCSc1ncccn1` it was 1.41% (inactive); in that of `Clc1ccc2nc(CN3CCCCCC3)cn2c1`, 5.28% (inactive); in that of `COCCC(=O)N1CCCC2(CCN(CCN3CCCC3)C2=O)C1` (stereo unspecified), -7.49% (inactive).
Consider `N#Cc1c(NC(=O)CSc2nc3ccccc3o2)sc2c1CCC2`, for which the activity change, negative = inhibition was 2.26% (inactive).
The same measure for `COc1ccc(S(=O)(=O)N2CCN(C(=O)c3cc4c(s3)CCC4)CC2)cc1`: 0.552% (inactive).
For the molecule `COc1ccc(N2Cc3cccc(C(=O)NC(C)CCc4ccco4)c3C2=O)cc1` (stereo unspecified), the activity change, negative = inhibition was 0.962% (inactive).
On to `Cc1ncnc(N2CCC(c3nccn3Cc3cccnc3)CC2)c1C`, for which the activity change, negative = inhibition is -10.5% (inactive).
The same measure for `OCc1ccc(O)c2ncccc12`: -35% (inactive).
In the case of `CCCOc1ccc(CCC(=O)O)cc1`, the activity change, negative = inhibition was -3.23% (inactive).
In the case of `CC(=O)c1cccc(OCC(=O)N(C)CC(=O)NCc2ccco2)c1`, the activity change, negative = inhibition was -22.5% (inactive).
